According to the supplement of paper PMC10849652:
About 8,800 targets were measured; listed, in parts, are those with a hit and a random draw of the rest. About 0.5% of all pairs of compound and target were hits.

Experiments:
Test in all cases: log2 fold change, soluble protein after heating vs DMSO (PISA); higher = thermal stabilisation; K562 lysate, 10 uM; active = over 0.2 and 3.5 SD of the protein, either way, in both replicates (recomputed)
ibrutinib = compound: C=CC(=O)N1CCC[C@@H](n2nc(-c3ccc(Oc4ccccc4)cc3)c3c(N)ncnc32)C1 [ibrutinib]
In short: (§1)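 A 30 min treatment with 10 μM compound was applied to crude K562 extract at 1 mg/mL protein in PBS pH 7.4 with 1 mM MgCl2. Heating for 3 min spanned 48°C-58°C, after which aliquots were pooled, adjusted to 0.5% NP-40 at 4°C and spun at 21,000xg for 90 min. TMTpro 16plex LC-MS/MS of the supernatant, with channel sums equalised, gave values recorded as log-two fold change in thermal stability against solvent controls, from duplicates.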

[1] = compound: CC(=O)c1cnc2ccc(-c3cc(Cl)c(O)c(Cl)c3)nc2c1N[C@H]1CC[C@H](CN(C)C)CC1
In short: as §1

ralimetinib = compound: CC(C)(C)Cn1c(N)nc2ccc(-c3[nH]c(C(C)(C)C)nc3-c3ccc(F)cc3)nc21 [ralimetinib]
In short: as §1

[2] = compound: CC(C)(O)CC(=O)NCCn1ccc2ncnc(Nc3ccc(Oc4cccc(C(F)(F)F)c4)c(Cl)c3)c21
In short: as §1

[3] = compound: CC(C)C1=C2N=C(C=C(N2N=C1)NCC3=CC=CC=C3)NCCCCCCN
In short: as §1

[4] = compound: CC1=C(C(CC(=O)N1)C2=CC=C(C=C2)C(F)(F)F)C(=O)NC3=C(C=C4C(=C3)C=NN4)F
In short: as §1

[5] = compound: CC1=C(C2=C(C=C1)C(=O)C3=CC=CC=C3N2CCCN)C
In short: as §1

[6] = compound: CC1=C(C=C(C=C1)NC(=O)C2=CC(=CC=C2)C(C)(C)C#N)NC3=CC4=C(C=C3)N=CN(C4=O)C
In short: as §1

[7] = compound: CC1=C(C=C(C=C1)NC(=O)C2=CC(=CC=C2)N(C)C)NC(=O)C3=CC=C(C=C3)O
In short: as §1

[8] = compound: CC1=CC=C(C=C1)SC2=C3C=C(SC3=CN=C2)C(=O)N
In short: as §1

vemurafenib = compound: CCCS(=O)(=O)Nc1ccc(F)c(C(=O)c2c[nH]c3ncc(-c4ccc(Cl)cc4)cc23)c1F [vemurafenib]
In short: as §1

[9] = compound: CCCS(=O)(=O)Nc1ccc(F)c(C(=O)c2c[nH]c3ncc(Cl)cc23)c1F
In short: as §1

barasertib = compound: CCN(CCCOc1ccc2c(Nc3cc(CC(=O)Nc4cccc(F)c4)[nH]n3)ncnc2c1)CCOP(=O)(O)O [barasertib]
In short: as §1

[10] = compound: CC[C@@H]1C(=O)N(C)c2cnc(Nc3ccc(C(=O)NC4CCN(C)CC4)cc3OC)nc2N1C1CCCC1
In short: as §1

volasertib = compound: CC[C@@H]1C(=O)N(C)c2cnc(Nc3ccc(C(=O)N[C@H]4CC[C@H](N5CCN(CC6CC6)CC5)CC4)cc3OC)nc2N1C(C)C [volasertib]
In short: as §1

[11] = compound: CCn1c(C(=O)N(C2CC2)C2CC2)cc2c3c(ncn3C)c(Nc3cc(C)n(C)n3)nc21
In short: as §1

[12] = compound: CCn1cc(-c2ccnc3[nH]c(-c4cccc(CN(C)C)c4)cc23)c(-c2ccc(NC(=O)N(C)C)cc2)n1
In short: as §1

[13] = compound: CN1CCC(CNc2ccc3ncc(-c4cccc(OC(F)(F)F)c4)n3n2)CC1
In short: as §1

saracatinib = compound: CN1CCN(CCOc2cc(OC3CCOCC3)c3c(Nc4c(Cl)ccc5c4OCO5)ncnc3c2)CC1 [saracatinib]
In short: as §1

sotrastaurin = compound: CN1CCN(c2nc(C3=C(c4c[nH]c5ccccc45)C(=O)NC3=O)c3ccccc3n2)CC1 [sotrastaurin]
In short: as §1

Measured: log2 fold change

GGA2 (UniProt Q9UJY4)
Chain of UniProt Q9UJY4 (Q9UJY4 whole entry, looked up): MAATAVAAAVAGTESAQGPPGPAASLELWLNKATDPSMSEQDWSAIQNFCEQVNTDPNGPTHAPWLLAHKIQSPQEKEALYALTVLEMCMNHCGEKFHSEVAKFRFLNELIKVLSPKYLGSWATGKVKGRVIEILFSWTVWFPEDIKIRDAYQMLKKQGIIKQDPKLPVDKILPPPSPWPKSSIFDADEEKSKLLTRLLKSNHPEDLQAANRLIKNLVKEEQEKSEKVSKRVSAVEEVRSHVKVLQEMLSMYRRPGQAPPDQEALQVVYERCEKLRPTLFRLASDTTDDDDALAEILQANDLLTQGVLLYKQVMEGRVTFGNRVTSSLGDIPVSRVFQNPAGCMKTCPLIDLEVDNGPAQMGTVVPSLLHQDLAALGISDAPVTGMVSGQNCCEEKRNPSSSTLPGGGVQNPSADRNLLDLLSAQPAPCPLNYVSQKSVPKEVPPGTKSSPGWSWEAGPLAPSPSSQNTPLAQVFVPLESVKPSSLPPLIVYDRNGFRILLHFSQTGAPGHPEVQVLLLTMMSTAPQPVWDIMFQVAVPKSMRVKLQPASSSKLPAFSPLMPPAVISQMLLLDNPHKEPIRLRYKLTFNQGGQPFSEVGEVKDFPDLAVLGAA
inactive: ibrutinib -0.007 | [1] 0 | ralimetinib 0.026 | [2] -0.01 | [3] -0.062 | [4] 0.099 | [5] 0.01 | [6] -0.024 | [7] 0.031 | [8] -0.021 | vemurafenib -0.003 | [9] 0.011 | barasertib 0.073 | [10] -0.005 | volasertib -0.048 | [11] 0.032 | [12] -0.02 | [13] -0.088 | saracatinib 0.025 | sotrastaurin 0.041

FBXO30 (UniProt Q8TB52)
inactive: ibrutinib 0.022 | [1] -0.007 | ralimetinib 0.057 | [2] 0.046 | [3] -0.009 | [4] -0.003 | [5] 0.013 | [6] 0.016 | [7] 0.006 | [8] 0.016 | vemurafenib -0.065 | [9] 0.02 | barasertib 0.015 | [10] -0.026 | volasertib -0.042 | [11] 0.009 | [12] 0.208 | [13] -0.115 | saracatinib -0.015 | sotrastaurin -0.013

FREM2 (UniProt Q5SZK8)
inactive: ibrutinib -0.062 | [1] 0.024 | ralimetinib -0.014 | [2] -0.042 | [3] -0.024 | [4] -0.06 | [5] -0.01 | [6] 0.079 | [7] 0.035 | [8] -0.073 | vemurafenib 0.003 | [9] -0.082 | barasertib 0.136 | [10] -0.072 | volasertib 0.026 | [11] 0.014 | [12] -0.366 | [13] 0.151 | saracatinib 0.051 | sotrastaurin 0.056

EXOC4 (UniProt Q96A65)
Chain of UniProt Q96A65 (Q96A65 whole entry, looked up): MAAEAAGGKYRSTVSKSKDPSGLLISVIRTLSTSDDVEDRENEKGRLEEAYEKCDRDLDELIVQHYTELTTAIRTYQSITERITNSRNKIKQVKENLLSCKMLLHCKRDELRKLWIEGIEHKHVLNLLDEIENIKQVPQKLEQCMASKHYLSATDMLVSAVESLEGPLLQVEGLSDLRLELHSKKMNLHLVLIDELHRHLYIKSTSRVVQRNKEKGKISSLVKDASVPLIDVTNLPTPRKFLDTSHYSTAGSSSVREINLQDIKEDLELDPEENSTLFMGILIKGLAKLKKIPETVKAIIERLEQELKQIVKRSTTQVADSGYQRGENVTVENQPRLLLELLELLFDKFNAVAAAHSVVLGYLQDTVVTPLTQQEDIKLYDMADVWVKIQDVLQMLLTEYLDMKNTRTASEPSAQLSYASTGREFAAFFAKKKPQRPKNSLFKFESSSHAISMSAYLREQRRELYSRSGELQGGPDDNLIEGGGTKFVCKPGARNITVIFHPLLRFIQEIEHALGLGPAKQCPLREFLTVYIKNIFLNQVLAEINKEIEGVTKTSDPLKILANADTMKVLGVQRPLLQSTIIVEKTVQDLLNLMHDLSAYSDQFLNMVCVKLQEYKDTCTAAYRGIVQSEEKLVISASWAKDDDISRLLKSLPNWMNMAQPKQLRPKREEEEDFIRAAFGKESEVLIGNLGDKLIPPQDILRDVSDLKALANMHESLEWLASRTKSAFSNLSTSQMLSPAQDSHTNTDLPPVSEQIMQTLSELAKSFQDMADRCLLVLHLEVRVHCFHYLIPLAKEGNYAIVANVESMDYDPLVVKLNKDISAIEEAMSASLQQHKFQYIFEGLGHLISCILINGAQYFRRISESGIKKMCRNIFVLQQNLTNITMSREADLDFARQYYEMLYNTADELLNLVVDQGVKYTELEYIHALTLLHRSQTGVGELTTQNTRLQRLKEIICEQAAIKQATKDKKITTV
inactive: ibrutinib -0.004 | [1] -0.011 | ralimetinib 0.014 | [2] -0.031 | [3] -0.003 | [4] -0.013 | [5] 0.022 | [6] -0.031 | [7] 0.02 | [8] 0.002 | vemurafenib 0.079 | [9] 0.01 | barasertib 0.055 | [10] -0.06 | volasertib -0.055 | [11] 0.025 | [12] 0.022 | [13] -0.079 | saracatinib 0.006 | sotrastaurin 0.018

EMP3 (UniProt P54852)
Chain of UniProt P54852 (P54852 whole entry, looked up): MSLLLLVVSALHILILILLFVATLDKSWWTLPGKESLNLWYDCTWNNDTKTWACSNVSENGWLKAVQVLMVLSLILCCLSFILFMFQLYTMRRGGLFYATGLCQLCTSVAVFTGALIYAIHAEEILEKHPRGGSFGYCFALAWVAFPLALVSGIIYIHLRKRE
active: [12] -0.967 | [13] 0.365
inactive: ibrutinib 0.045 | [1] -0.012 | ralimetinib 0.088 | [2] -0.081 | [3] 0 | [4] 0.013 | [5] -0.003 | [6] 0.041 | [7] -0.036 | [8] -0.01 | vemurafenib 0.022 | [9] -0.002 | barasertib 0.005 | [10] 0.066 | volasertib 0.124 | [11] -0.112 | saracatinib 0.049 | sotrastaurin -0.029

GAPVD1 isoform 6 (UniProt Q14C86)
Chain of UniProt Q14C86 (Q14C86 whole entry, looked up): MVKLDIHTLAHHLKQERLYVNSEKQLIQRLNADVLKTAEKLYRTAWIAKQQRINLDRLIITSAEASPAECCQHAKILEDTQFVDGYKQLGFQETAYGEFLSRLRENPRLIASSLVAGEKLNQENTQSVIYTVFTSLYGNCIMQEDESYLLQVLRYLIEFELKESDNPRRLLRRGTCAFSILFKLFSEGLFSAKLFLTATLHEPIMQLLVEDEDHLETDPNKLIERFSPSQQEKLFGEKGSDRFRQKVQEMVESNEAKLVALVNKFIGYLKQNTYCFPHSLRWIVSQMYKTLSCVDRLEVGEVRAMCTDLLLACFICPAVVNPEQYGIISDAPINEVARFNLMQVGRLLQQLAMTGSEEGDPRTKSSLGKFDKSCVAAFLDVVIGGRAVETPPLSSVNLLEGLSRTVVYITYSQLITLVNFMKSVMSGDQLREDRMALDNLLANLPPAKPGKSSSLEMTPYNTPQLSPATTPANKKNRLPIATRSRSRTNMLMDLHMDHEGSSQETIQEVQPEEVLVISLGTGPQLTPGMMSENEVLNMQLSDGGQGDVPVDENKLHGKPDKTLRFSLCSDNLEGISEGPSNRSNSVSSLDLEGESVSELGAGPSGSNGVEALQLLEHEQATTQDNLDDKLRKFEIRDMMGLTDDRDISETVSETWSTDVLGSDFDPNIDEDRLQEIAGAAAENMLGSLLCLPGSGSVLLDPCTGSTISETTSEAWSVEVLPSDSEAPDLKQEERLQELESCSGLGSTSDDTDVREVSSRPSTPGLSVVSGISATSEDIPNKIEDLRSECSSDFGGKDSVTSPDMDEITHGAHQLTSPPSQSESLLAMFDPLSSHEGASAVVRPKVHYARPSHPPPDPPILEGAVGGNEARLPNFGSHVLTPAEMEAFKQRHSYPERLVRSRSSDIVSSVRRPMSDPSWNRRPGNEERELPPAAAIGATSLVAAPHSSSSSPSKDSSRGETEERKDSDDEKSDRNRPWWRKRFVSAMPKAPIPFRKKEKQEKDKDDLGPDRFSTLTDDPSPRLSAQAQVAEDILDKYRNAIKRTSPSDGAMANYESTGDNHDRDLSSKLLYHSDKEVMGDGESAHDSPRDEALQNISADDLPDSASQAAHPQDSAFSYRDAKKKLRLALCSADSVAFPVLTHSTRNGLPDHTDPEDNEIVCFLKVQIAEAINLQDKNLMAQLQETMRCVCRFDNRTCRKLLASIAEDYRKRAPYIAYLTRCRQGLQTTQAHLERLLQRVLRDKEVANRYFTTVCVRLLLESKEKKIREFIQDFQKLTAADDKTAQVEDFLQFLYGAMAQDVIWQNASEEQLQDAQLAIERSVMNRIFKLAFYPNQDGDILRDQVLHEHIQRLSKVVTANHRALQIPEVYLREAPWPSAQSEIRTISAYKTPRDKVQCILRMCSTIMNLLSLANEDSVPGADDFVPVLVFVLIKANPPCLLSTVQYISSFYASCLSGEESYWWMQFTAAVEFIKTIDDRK
inactive: ibrutinib 0.005 | [1] 0.003 | ralimetinib 0.031 | [2] -0.004 | [3] -0.018 | [4] 0.028 | [5] 0.008 | [6] 0.003 | [7] 0.011 | [8] 0.018 | vemurafenib 0.011 | [9] 0.006 | barasertib 0.01 | [10] -0.077 | volasertib -0.036 | [11] 0.027 | [12] 0.046 | [13] -0.083 | saracatinib 0.014 | sotrastaurin 0.012

FDFT1 (UniProt P37268)
inactive: ibrutinib -0.004 | [1] -0.014 | ralimetinib -0.014 | [2] 0.018 | [3] 0.013 | [4] -0.034 | [5] -0.028 | [6] -0.02 | [7] 0.017 | [8] 0.012 | vemurafenib -0.012 | [9] 0.111 | barasertib 0.023 | [10] 0.005 | volasertib -0.069 | [11] 0.01 | [12] -0.047 | [13] -0.022 | saracatinib -0.019
active: sotrastaurin 0.437

ERLIN2 (UniProt O94905)
inactive: ibrutinib 0.033 | [1] -0.028 | ralimetinib 0.026 | [2] -0.023 | [3] -0.023 | [4] -0.012 | [5] -0.031 | [6] -0.016 | [7] 0.066 | [8] -0.014 | vemurafenib -0.003 | [9] 0.012 | barasertib 0.021 | [10] 0.05 | volasertib -0.029 | [11] 0.012 | [13] -0.135 | saracatinib 0.008 | sotrastaurin -0.008
active: [12] 0.384

GART (UniProt P22102)
inactive: ibrutinib 0.007 | [1] 0.009 | ralimetinib 0.01 | [2] 0.036 | [3] 0.013 | [4] -0.014 | [5] 0.009 | [6] -0.027 | [7] -0.006 | [8] 0.021 | vemurafenib 0.007 | [9] 0.001 | barasertib 0.028 | [10] -0.066 | volasertib -0.054 | [11] 0.038 | [12] 0.124 | [13] -0.013 | saracatinib 0.011 | sotrastaurin -0.023

DST (UniProt Q03001)
inactive: ibrutinib 0.007 | [1] -0.031 | ralimetinib -0.034 | [2] -0.098 | [3] 0.021 | [4] -0.052 | [5] -0.054 | [6] 0.049 | [7] 0.063 | [8] -0.046 | vemurafenib 0.23 | [9] 0.021 | barasertib 0.083 | [10] 0.021 | volasertib -0.045 | [11] -0.073 | [12] -0.174 | [13] 0.076 | saracatinib 0.052 | sotrastaurin -0.024

ERBIN isoform 8 (UniProt Q96RT1)
Chain of UniProt Q96RT1 (Q96RT1 whole entry, looked up): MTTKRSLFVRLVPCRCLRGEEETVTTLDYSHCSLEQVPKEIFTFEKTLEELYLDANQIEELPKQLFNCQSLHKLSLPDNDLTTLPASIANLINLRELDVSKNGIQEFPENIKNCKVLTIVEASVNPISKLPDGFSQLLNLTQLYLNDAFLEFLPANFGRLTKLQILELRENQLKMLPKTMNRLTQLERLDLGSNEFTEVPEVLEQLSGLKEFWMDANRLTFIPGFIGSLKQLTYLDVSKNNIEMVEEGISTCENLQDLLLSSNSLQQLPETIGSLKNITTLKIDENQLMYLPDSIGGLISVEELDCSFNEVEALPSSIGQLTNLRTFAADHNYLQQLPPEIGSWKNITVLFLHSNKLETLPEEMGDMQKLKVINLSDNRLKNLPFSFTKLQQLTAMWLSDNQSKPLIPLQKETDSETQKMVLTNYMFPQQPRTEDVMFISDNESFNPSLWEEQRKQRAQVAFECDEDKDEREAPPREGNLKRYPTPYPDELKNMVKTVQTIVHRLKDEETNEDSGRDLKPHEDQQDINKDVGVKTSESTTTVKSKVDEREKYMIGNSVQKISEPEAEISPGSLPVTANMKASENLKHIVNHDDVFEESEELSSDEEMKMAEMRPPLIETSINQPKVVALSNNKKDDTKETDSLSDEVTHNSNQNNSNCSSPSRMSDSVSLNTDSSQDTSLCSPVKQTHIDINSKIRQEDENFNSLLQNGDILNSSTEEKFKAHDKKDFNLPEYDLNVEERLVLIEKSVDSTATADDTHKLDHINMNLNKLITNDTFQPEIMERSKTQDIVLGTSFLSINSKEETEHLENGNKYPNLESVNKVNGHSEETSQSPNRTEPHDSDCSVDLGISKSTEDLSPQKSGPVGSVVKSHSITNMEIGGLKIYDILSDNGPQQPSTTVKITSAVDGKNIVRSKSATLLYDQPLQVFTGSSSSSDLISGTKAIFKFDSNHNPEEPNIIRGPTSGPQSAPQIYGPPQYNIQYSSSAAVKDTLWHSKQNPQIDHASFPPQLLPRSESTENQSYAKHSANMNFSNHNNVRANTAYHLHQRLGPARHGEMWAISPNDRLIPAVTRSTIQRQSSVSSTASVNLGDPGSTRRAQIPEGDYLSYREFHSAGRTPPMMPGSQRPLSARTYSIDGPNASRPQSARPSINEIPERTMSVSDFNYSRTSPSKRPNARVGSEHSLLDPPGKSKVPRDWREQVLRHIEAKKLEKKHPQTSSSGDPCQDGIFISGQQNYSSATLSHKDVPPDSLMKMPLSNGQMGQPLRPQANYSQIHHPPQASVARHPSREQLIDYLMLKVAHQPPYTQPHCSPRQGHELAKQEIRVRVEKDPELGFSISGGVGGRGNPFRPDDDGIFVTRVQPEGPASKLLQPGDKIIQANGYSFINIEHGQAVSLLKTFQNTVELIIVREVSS
inactive: ibrutinib 0.029 | [1] -0.011 | ralimetinib -0.003 | [2] 0.01 | [3] -0.003 | [4] -0.037 | [5] 0.012 | [6] -0.007 | [7] 0.019 | [8] -0.01 | vemurafenib 0.038 | [9] 0.015 | barasertib -0.004 | [10] 0.068 | volasertib -0.013 | [12] -0.028 | [13] 0.1 | saracatinib -0.001 | sotrastaurin 0.032
active: [11] 0.338

FUBP3 (UniProt Q96I24)
inactive: ibrutinib 0.024 | [1] 0.002 | ralimetinib 0.021 | [2] -0.051 | [3] 0.014 | [4] -0.018 | [5] 0.072 | [6] -0.149 | [7] -0.003 | [8] -0.018 | vemurafenib -0.007 | [9] 0.019 | barasertib 0.048 | [10] 0.046 | volasertib -0.032 | [11] 0.042 | [12] 0.028 | [13] -0.012 | saracatinib 0.03 | sotrastaurin -0.077

EIF2B3 (UniProt Q9NR50)
Chain of UniProt Q9NR50 (Q9NR50 whole entry, looked up): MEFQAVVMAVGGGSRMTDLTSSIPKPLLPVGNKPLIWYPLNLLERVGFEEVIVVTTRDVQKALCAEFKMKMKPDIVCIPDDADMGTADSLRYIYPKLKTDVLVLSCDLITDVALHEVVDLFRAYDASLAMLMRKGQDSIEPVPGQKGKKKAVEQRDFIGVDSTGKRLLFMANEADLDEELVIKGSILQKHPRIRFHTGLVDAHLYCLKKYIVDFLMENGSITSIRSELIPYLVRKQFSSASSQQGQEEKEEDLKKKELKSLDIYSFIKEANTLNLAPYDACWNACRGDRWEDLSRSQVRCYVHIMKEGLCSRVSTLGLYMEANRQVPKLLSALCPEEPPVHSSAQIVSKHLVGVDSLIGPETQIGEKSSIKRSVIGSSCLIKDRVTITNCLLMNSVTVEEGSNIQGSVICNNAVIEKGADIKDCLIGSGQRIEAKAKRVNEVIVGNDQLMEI
active: [12] 0.287
inactive: ibrutinib 0.007 | [1] 0.02 | ralimetinib 0.011 | [2] 0.005 | [3] 0.004 | [4] -0.004 | [5] -0.007 | [6] 0.043 | [7] 0.021 | [8] -0.004 | vemurafenib 0.013 | [9] 0.021 | barasertib -0.008 | [10] -0.028 | volasertib -0.02 | [11] 0.044 | [13] -0.111 | saracatinib 0.005 | sotrastaurin -0.003
